Consider eight compounds from PubChem BioAssay.

Active and inactive are the calls of the source.

Experiment [1] in a line: A549 cell viability effects, profiling panel, calcein-AM fluorescence, 48 h, basal (AID 1162). The conditions noted are these: higher = more signal.
The nature of experiment [2]: adipocyte viability effects, profiling panel, cell-based, 3T3-L1 adipocytes, calcein-AM fluorescence, 48 h, basal (AID 1163). To be noted: 3T3-L1 adipocytes viability, higher = more signal.
Experiment [3] is described as follows: HepG2 cell viability effects, profiling panel, calcein-AM fluorescence, 48 h, basal (AID 1164). The conditions noted are these: higher = more signal.
A short description of experiment [4]: MM1S cell viability effects, profiling panel, calcein-AM fluorescence, 48 h, basal (AID 1165).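 Also: viability of MM1S multiple myeloma cells under basal unstimulated conditions.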 The conditions noted are these: higher = more signal.
The nature of experiment [5]: basal RPMI8226 viability, no added stimulus, profiling panel, cell-based, calcein-AM fluorescence, 48 h, PK04 Diversity Set (AID 1166).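 Also: cells grown under basal conditions without added stimulus.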 The conditions noted are these: RPMI8226 myeloma viability, higher = more signal.
The nature of experiment [6]: basal HepG2 mitochondrial membrane potential changes, profiling panel, cell-based, JC-1 fluorescence, 24 h, 100 nL compound (AID 1167). The conditions noted are these: higher = more signal.
Experiment [7] can be described thus: basal 3T3-L1 adipocyte mitochondrial potential changes, profiling panel, cell-based, JC-1 fluorescence, 3T3-L1 adipocytes, 24 h, 100 nL compound (AID 1168). The conditions noted are these: JC-1 mitochondrial fluorescence, higher = more signal, called active from +8 up or from −8 down.
Experiment [8] can be described thus: basal RPMI8226 mitochondrial membrane potential changes, profiling panel, cell-based, JC-1 fluorescence, 24 h, 100 nL compound (AID 1169). The conditions noted are these: RPMI8226 myeloma, JC-1 mitochondrial potential fluorescence, higher = more signal.
The nature of experiment [9]: basal MM1S mitochondrial membrane potential changes, profiling panel, cell-based, JC-1 fluorescence, 24 h, 100 nL compound (AID 1170). To be noted: higher = more signal.
A short description of experiment [10]: A549 lung cancer cell viability effects, profiling panel, resazurin fluorescence, 24 h, PK04 Diversity Set (AID 1171). To be noted: higher = more signal, called active from +8 up or from −8 down.
Also: test concentration not given here.

As to `COC(=O)C1(CC(C)C)C=C2C(=C(C)C(=O)C2C)CN1` (stereo not given), the z-score is -1.23 in [1]; -0.291 in experiment [2]; -1.14 in experiment [3]; -0.945 in experiment [4]; -1.77 in [5]; -1.04 in experiment [6]. Besides, the z-score in experiment [7] is -1.83 (inactive); in experiment [8], 0.147; in [9], -0.92; in experiment [10], -0.726 (inactive).
With `CC(=O)NCCCC[C@@H]1NC(=O)[C@H]2C[C@@H](C(=O)O)[C@@H](c3cccc(OCCO)c3)N2C1=O`, the z-score in experiment [1] was -0.103; in experiment [2], -0.349; in experiment [3], 0.276; in experiment [4], 0.34; in [5], 0.928; in experiment [6] it was 0.0103. Moreover, the z-score in experiment [7] is -0.55 (inactive); in experiment [8], -0.809; in experiment [9], -0.401; in [10], 0.354 (inactive).
For `CCCCN1CC=CC23O[C@@H]4/C=C\CCCOC(=O)C4[C@H]2C(=O)N(CCCCCCO)[C@@H]3C1=O` (stereo not given in full), the z-score was -0.0075 in experiment [1]; 1.61 in experiment [2]; 0.331 in [3]; 1.42 in experiment [4]; 0.88 in experiment [5]; 0.608 in experiment [6]. Moreover, the z-score was 1.38 (inactive) in experiment [7], 0.16 in experiment [8], -1.05 in experiment [9] and 0.851 (inactive) in experiment [10].
On to `O=C1N(Cc2ccccc2)c2ccccc2C[C@@]12N=C(c1ccc(OCCCO)cc1)O[C@H]2c1ccccc1`, for which the z-score in experiment [1] was -1.32; in experiment [2], 0.84; in [3] it was -1.86; in [4] it was -3.33; in experiment [5], -4.24; in experiment [6] it was -0.237. For the same compound, the z-score in experiment [7] is -0.0792 (inactive); in experiment [8] it was -1.29; in [9], 0.811; in experiment [10], -1.63 (inactive).
On to `COCCOC(=O)N1C(=O)[C@@]2(c3cc(C#CCCO)ccc31)[C@H](C(=O)N1CCN(c3ncccn3)CC1)[C@H]1C(=O)O[C@H](c3ccccc3)[C@H](c3ccccc3)N1[C@@H]2c1ccc(OCCO)cc1`, for which the z-score in experiment [1] was 0.451; in experiment [2] it was 0.474; in experiment [3] it was -0.442; in [4] it was -1.07; in experiment [5] it was 0.863; in [6], -1.02. For the same compound, the z-score is 0.0633 (inactive) in experiment [7], -0.185 in [8], -1.02 in experiment [9] and 0.427 (inactive) in [10].
On to `CC(C)C[C@@H]1NC(=O)[C@@H]2C[C@H](C(=O)NCCCCCCNC(=O)CS)[C@H](c3ccc(O)cc3)N2C1=O`, for which the z-score was 0.191 in [1]; 0.963 in experiment [2]; -0.892 in [3]; -0.523 in experiment [4]; 0.037 in experiment [5]; -1.69 in [6]. The z-score in experiment [7] was -0.226 (inactive); in experiment [8], -0.684; in experiment [9] it was -0.391; in [10], -0.399 (inactive).
Consider `CCOC(=O)C1=CCC(c2ccncc2)N(S(=O)(=O)c2ccc(C)cc2)C1` (stereo not given), for which the z-score was -1.72 in experiment [1]; -0.784 in [2]; -1.37 in [3]; -2.28 in [4]; -1.31 in [5]; -1.41 in experiment [6]. Further, the z-score in experiment [7] was 0.561 (inactive); in experiment [8], 0.115; in [9], -1.61; in experiment [10] it was -0.44 (inactive).
Regarding `CCOC(=O)C[C@H]1[C@H](OC(=O)c2cc3ccccc3oc2=O)[C@@H](NC(=O)Cc2ccc(OC)cc2)c2cc(OCCCO)ccc2N1C(=O)Cc1ccc(OC)cc1`, the z-score in experiment [1] was 1.16; in experiment [2], 1.68; in experiment [3], 0.37; in [4], 0.789; in experiment [5], 0.148; in experiment [6] it was 0.164. Also, the z-score in experiment [7] is -0.3 (inactive); in experiment [8], 0.301; in experiment [9], -0.985; in experiment [10], 0.551 (inactive).
